This is part of a sample that, as a whole, favours compounds with a hit. Of some 79,000 tested, about 15% had one in any assay. No stated cut-off is given here; in the data, active means growth inhibition above about 70%; inactive means the rest.
Assays:
[1] = NCI Yeast Anticancer Drug Screen. Data for the rad50 strain (AID 155);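 further: 0% = growth of vehicle-only cultures of the same strain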; conditions: S. cerevisiae rad50 strain growth inhibition; at 50.0 µM; active compounds read high
In short: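 Relative growth inhibition (compound vs vehicle) was measured in yeast with a defined repair-gene alteration.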

[2] = NCI Yeast Anticancer Drug Screen. Data for the mec2-1 strain (AID 157); conditions: S. cerevisiae mec2-1 strain, at 50.0 µM, active compounds read high
In short: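 Compounds were applied to mec2-1 yeast cells. Their growth was then compared with that of vehicle-treated cultures to give growth inhibition.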

[3] = NCI Yeast Anticancer Drug Screen. Data for the sgs1 mgt1 strain (AID 161);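 further: 0% = growth of cultures given vehicle only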; conditions: S. cerevisiae sgs1 mgt1 strain, at 50.0 µM, active compounds read high
In short: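 Growth of a repair-deficient yeast mutant was monitored after compound treatment and expressed as inhibition relative to vehicle-treated cultures.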

[4] = NCI Yeast Anticancer Drug Screen. Data for the cln2 rad14 strain (AID 165);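 further: 0% = growth equal to vehicle treated cultures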; conditions: S. cerevisiae cln2 rad14 strain, at 50.0 µM, active compounds read high
In short: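 Strain: cln2 rad14 yeast, altered in cell cycle control and DNA damage repair. Read-out: growth inhibition vs vehicle.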

[5] = NCI Yeast Anticancer Drug Screen. Data for the bub3 strain (AID 167); conditions: S. cerevisiae bub3 mutant strain, at 50.0 µM, active compounds read high
In short: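 Screening used yeast with an engineered genetic alteration affecting cell cycle control. Compound-exposed cultures were compared with vehicle cultures, and reduced growth was taken as inhibition.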

[6] = NCI Yeast Anticancer Drug Screen. Data for the mlh1 rad18 strain (AID 175); conditions: S. cerevisiae mlh1 rad18 strain growth inhibition; at 50.0 µM; active compounds read high
In short: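 A repair-deficient yeast strain is exposed to test compound, and growth is scored relative to vehicle-treated controls.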

Measured: growth inhibition

Cn1c(=O)c2c(nc(C(c3ccccc3)c3ccccc3)n2C)n(C)c1=O
inactive: [1] -11.3% | [2] -25.5% | [3] -3.55% | [4] -33.5% | [5] 6.25% | [6] -18.6%

CCCCCCCCCCP(=O)(O)CCCCCCCCCC
inactive: [1] 8.3% | [2] -3.8% | [3] 9.9% | [4] -144% | [5] 21.7% | [6] -16.3%

NC(=O)SCC(N)C(=O)O (stereo unspecified)
inactive: [1] 0.25% | [2] -21.4% | [3] 1.55% | [4] 3.55% | [5] 4.95% | [6] 6.8%

C#CC(O)(CC)CCCC (stereo unspecified)
inactive: [1] -8.85% | [2] -13.4% | [3] 10.2% | [4] -18.5% | [5] -10.9% | [6] -4.25%

O=c1c2c(sc3ccccc13)NCN(CCc1ccccc1)C2
inactive: [1] -10.7% | [2] -4.15% | [3] 20.9% | [4] 3.2% | [5] 19.1% | [6] 12.2%

COC(CNc1nc2c(s1)c1c(O)c3c(O)c(C)c4c(c32)C(=O)C(C)(O/C=C\C(OC)C(C)C(OC(C)=O)C(C)C(O)C(C)C(O)C(C)/C=C/C=C(/C)C(=O)N1)O4)OC (stereo unspecified)
inactive: [1] 6.15% | [2] -5.6% | [3] -13% | [4] 14.3% | [5] -15.6% | [6] -4.65%

O=C(NC(=O)c1c(F)cccc1F)Nc1cccc(C(F)(F)F)c1
inactive: [1] 8.55% | [2] 6.15% | [3] 3.9% | [4] 6.75% | [5] -3.3% | [6] 10.7%

c1ccc2c3c(cc(CCc4cc5c(c6ccccc46)CCCC5)c2c1)CCCC3
inactive: [1] -9.8% | [2] -18.3% | [3] -5.65% | [4] -16% | [5] -8.9% | [6] -4.2%

Brc1ccc(Br)nc1
inactive: [1] -7.6% | [2] -4.65% | [3] -10.1% | [4] 8.05% | [5] -10.1% | [6] -12.9%

CC(C)/C=N\n1c(N)c(C#N)c(C#N)c1C(C)C
inactive: [1] -4.9% | [2] -5.2% | [3] -37% | [4] 5.95% | [5] -52.8% | [6] -33.6%

O=C(O)C#Cc1cccnc1
inactive: [1] -10.9% | [2] -14% | [3] 0.75% | [4] 6% | [5] -3.4% | [6] -16.9%

N#CCC(=O)NCCc1c[nH]c2ccccc12
inactive: [1] -18.1% | [2] 0.2% | [3] -14.7% | [4] -32.8% | [5] -6.1% | [6] -27.8%

Nc1nc[n+](Cc2ccccc2)c2ncn(Cc3ccccc3)c12
inactive: [1] -5.6% | [2] -23.6% | [3] -11.2% | [4] -9.25% | [5] -14.7% | [6] 3.5%

CC1CC(N2CSC(=S)N(C3CC(C)CC(C)(C)C3)C2)CC(C)(C)C1 (stereo unspecified)
inactive: [1] -17.2% | [2] -16.2% | [3] -4.55% | [4] 9.5% | [5] 3.9% | [6] -0.4%

NC(=O)C(=O)C1CCC2=C(Sc3ccccc3N2)C1=O (stereo unspecified)
inactive: [1] 39.5% | [2] -5.4% | [3] -6.35% | [4] 30.1% | [5] 34% | [6] 4.5%

CC1=CC(O)(c2ccccc2)C(N2CCOCC2)N1O (stereo unspecified)
inactive: [1] -2.85% | [2] -25.6% | [3] -3.5% | [4] 13.6% | [5] 23.4% | [6] -8.55%

O=S(=O)(O)CCCCCO
inactive: [1] -6.45% | [2] -18.7% | [3] -15.7% | [4] -46.8% | [5] -2.85% | [6] -9.95%

NC(=O)NCc1ccc(CNC(N)=O)cc1
inactive: [1] 11.3% | [2] 15.1% | [3] -2.9% | [4] -61.5% | [5] 3.25% | [6] 3.35%

COc1ccc(C23OCN(c4ccccc4)C2(c2ccc(OC)cc2)c2ccccc2N3C)cc1 (stereo unspecified)
inactive: [1] 4.15% | [2] -6.85% | [3] -25.4% | [4] -0.25% | [5] -2.25% | [6] 11.3%

ClCc1ccc(CCc2ccc(CCl)cc2)cc1
inactive: [1] 17.9% | [2] -17.9% | [3] 22.6% | [4] -44.9% | [5] 16.3% | [6] 8.15%

CCC1CN2CCc3cc(OC)c(OC)cc3C2CC1CCCl (stereo unspecified)
inactive: [1] -8.6% | [2] 4.05% | [3] -4.5% | [4] -9.7% | [5] -29.9% | [6] -24.7%

O=C(O)COc1ccc2ccccc2c1 (tested in a mixture with another compound)
inactive: [1] -36% | [2] -19.9% | [3] -26.3% | [4] -37.7% | [5] -0.1% | [6] -5.65%

CCOC(=O)c1cc2c(nc1NCc1ccccc1)C(=O)CCCC2
inactive: [1] 7.95% | [2] 22% | [3] 30.8% | [4] 10.3% | [5] 26.4% | [6] 17.6%

CCOC(OCC)C(N)C(=O)O (stereo unspecified)
inactive: [1] 6% | [2] 23.7% | [3] 1.4% | [4] -19.3% | [5] 10.8% | [6] -15%

CCOC1(OCC)C2(Cl)C(Cl)=C(Cl)C1(Cl)C1CCCC12 (stereo unspecified)
inactive: [1] 23.7% | [2] 3.75% | [3] 11.5% | [4] 17.1% | [5] -12.7% | [6] 20.6%

N#CC(C#N)=C(N)/C(C#N)=C/c1ccc2ccccc2n1
inactive: [1] -0.25% | [2] -11.2% | [3] -5.75% | [4] 12.8% | [5] -5.45% | [6] -12.2%

Oc1ccc(C2=NNC(c3ccc(O)cc3)=NN2)cc1
inactive: [1] 12.7% | [2] 11.9% | [3] 17% | [4] 21.1% | [5] 12.8% | [6] 10.1%

O=c1oc(-c2ccccc2)c(-c2ccccc2)o1
inactive: [1] 43% | [2] 22.8% | [3] 21.9% | [4] -46.8% | [5] 45.6% | [6] 46.4%

Oc1ccc(Cl)cc1/C=N\NC(=S)Nc1ccc2cn[nH]c2c1
inactive: [1] -2.7% | [2] 10.1% | [3] 13.9% | [4] -39.4% | [5] 20.8% | [6] 11.3%

CCOC(=O)/C=C/SCCCC(=O)O
inactive: [1] 1.5% | [2] -1.5% | [3] 0.25% | [4] -22.8% | [5] -4.55% | [6] 42.2%

CC(=O)OCC1OC(n2c(C)c(C(C)=O)c(-c3cccc4ccccc34)c(C#N)c2=S)C(OC(C)=O)C(OC(C)=O)C1OC(C)=O (stereo unspecified)
inactive: [1] 25.1% | [2] 22.4% | [3] 48% | [4] 22.1% | [5] 32.3% | [6] 33.9%

[S-]c1n[n+](-c2ccccc2)c(-c2ccc(Cl)cc2)s1
inactive: [1] -2.05% | [2] 5.8% | [3] 7.75% | [4] -3.65% | [5] -4.85% | [6] 0.45%

Nc1ccc(C(=O)O)c(O)c1.Nc1ccc(C(=O)O)c(O)c1.[Cu]
inactive: [1] -13.4% | [2] 2.4% | [3] -20.3% | [4] 3.6% | [5] -1.95% | [6] -5.05%

[O-]/[N+]1=[N+](\[O-])c2ccccc2CCCc2ccccc21
inactive: [1] -7.35% | [2] -7.3% | [3] -2.6% | [4] -34.1% | [5] -12.8% | [6] -7.1%

N#CC(c1ccccc1)C(c1ccccc1)c1cccc2ccccc12 (stereo unspecified)
inactive: [1] 12.2% | [2] 12.3% | [3] 5.7% | [4] -6.85% | [5] -3.3% | [6] 15.6%

CCCCCCCCCCCCCCCCCC(C)O (stereo unspecified)
inactive: [1] -8.7% | [2] -13.2% | [3] -1.05% | [4] 1.85% | [5] -10.4% | [6] -10.8%

Cc1cc2c(c(C)c1O)C(C)(C)CN2C(=O)C(C)(C)C
inactive: [1] -12.2% | [2] -53% | [3] 2.55% | [4] -8.85% | [5] 2.1% | [6] -10.9%

CCOc1cn(C2OC(CO)C(O)C2O)c(=O)[nH]c1=O (stereo unspecified)
inactive: [1] -33.9% | [2] -28.4% | [3] -16.2% | [4] 3.55% | [5] -25.2% | [6] 3.5%

CSCCC(N)=O
inactive: [1] -10.2% | [2] -6.95% | [3] 9.8% | [4] 0.05% | [5] -16.8% | [6] 2.9%

Nc1nc(N)nc(-c2ccccc2NS(=O)(=O)c2ccc([N+](=O)[O-])cc2)n1
inactive: [1] 1.6% | [2] 21.8% | [3] 6.2% | [4] 3.45% | [5] 11.2% | [6] 38.4%

CC(=O)C(=CC=C(c1ccc(N(C)C)cc1)c1ccc(N(C)C)cc1)C(C)=O
inactive: [1] -45.3% | [2] -8.55% | [3] 9.5% | [4] -14.8% | [5] 12.7% | [6] -13.6%
